VDR inh – blocks the human vitamin D receptor | P11473 | VDR-SRC2-3 peptide fluorescence polarization, 2 h | Potency, µM, without a hit: max response, negative = inhibition, usual class: inhibitors | actives 0.93% (n = 400,000)
Target sequence (P11473 whole entry, looked up): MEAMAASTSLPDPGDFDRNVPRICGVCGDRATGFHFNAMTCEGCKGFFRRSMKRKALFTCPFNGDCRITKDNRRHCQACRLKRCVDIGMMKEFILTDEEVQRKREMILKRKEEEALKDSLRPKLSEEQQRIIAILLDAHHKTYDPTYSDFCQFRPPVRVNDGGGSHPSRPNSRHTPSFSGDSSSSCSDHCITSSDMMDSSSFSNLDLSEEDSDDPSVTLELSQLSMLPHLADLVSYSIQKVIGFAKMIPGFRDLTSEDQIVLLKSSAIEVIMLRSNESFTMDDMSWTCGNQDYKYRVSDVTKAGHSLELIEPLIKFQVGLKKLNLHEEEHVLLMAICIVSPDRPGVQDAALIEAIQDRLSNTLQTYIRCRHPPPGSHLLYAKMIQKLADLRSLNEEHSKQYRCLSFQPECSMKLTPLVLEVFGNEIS
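The screen uses fluorescence polarization to detect compounds that interfere with recruitment of the SRC2-3 coactivator peptide to VDR; plates are read after 2 h at room temperature.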
Sfp PPTase inh – inhibitors of Bacillus subtilis Sfp phosphopantetheinyl transferase; Q9F4F7; Biochemical Sfp PPTase activity, qHTS; Potency, µM, for inactives: largest response in the series, negative = inhibition, most hits filed as inhibitors; actives 3.5% (n = 310,000); AID 1490;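 also: the enzyme is Sfp with the accession as filed and its product quenches rhodamine fluorescence; 0% = enzyme reaction without inhibitor and -100% = no enzyme wells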
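Compounds were incubated with enzyme (final 15 nM) for 15 min at room temperature before substrate addition started the reaction. Fluorescence at 525 nm excitation, 598 nm emission was recorded immediately and after 30 minutes.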
12-LOX inh – inhibitors of human 12S-lipoxygenase ALOX12 | P18054 | purified 12hLO, xylenol orange hydroperoxide absorbance | Potency, µM (doses to about 108 µM), for the others: top-dose activity change, negative = inhibition, most hits filed as inhibitors | actives 1.1% (n = 580,000) | AID 1671190
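Hydroperoxide product was detected by ferrous iron/xylenol orange as the 573 to 405 nm absorbance ratio. Arachidonic acid at 40 uM (final) was turned over for 30 min at room temperature by 150 nM human 12hLO, pH 7.0 Hepes buffer, after 15 min compound preincubation.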
PLK1 PBD inh – PLK1 (human) polo-box domain binding inhibition | actives 2.8% (n = 360,000) | Potency, µM, for inactives: max response, negative = inhibition, hits mostly inhibitors | Plk1 PBD binding of FITC phosphopeptide, fluorescence polarization | P53350; also: series mostly up to about 57 µM; nearly all actives have a fitted effect of over 65% in size
The depositor's hits bear a star; u = inconclusive; x = no result given; ! = not active in a repeat; [ ] = another dose, or the depositor's remark. The list is not random: actives were taken first. Their share in the collection is about 4.2%. Calls follow the shape of the dose curve; as a rule, active = well fitted curve in the direction sought with a large enough effect; inconclusive = small, poorly fitted or top-dose-only effect, or another doubt; inactive = no such curve, though single readings can be large; an effect the other way counts as inactive or inconclusive. Unless noted, % is scaled to controls: 0 for no effect and ±100 for the full control effect; potency is read from the fitted curve at half-maximal effect.

SMILES	VDR inh	Sfp PPTase inh	12-LOX inh	PLK1 PBD inh
CCc1ccccc1NC(=O)/C(=C/c1ccco1)c1ccccc1	-1%	45µM*	u	-9%
Cc1ccc(/C=N\NC(=O)Cc2cccn2C)o1	-26%	40µM*	-8%	-10%
Cc1ccc(NC(=O)/C(C#N)=C/c2ccc(-c3ccc(Cl)c(C(=O)O)c3)o2)cc1C	-8%	x	-26%	x
C=CCSC1=N/C(=C\c2ccc(C)s2)C(=O)S1	x	x	-23%	x
CCOc1ccc(OCC)c(NS(=O)(=O)c2ccc(-c3cnc(C)o3)cc2)c1	x	x	-21%	x
Cc1ccc(Cl)cc1N1CCN(C(=O)CN(C2CCCCC2)S(C)(=O)=O)CC1	-6%	8%	0%[57.4 µM]	-25%
CC[n+]1c(/C=C2\Sc3ccccc3N2C)ccc2cccc(C)c21	-13%	u	45µM*	2%
COCCNC(=S)NNc1ccc(Cl)c(C(=O)O)c1	-15%	4µM*	-6%	27µM*
O=C(Nc1cccnc1)c1cc(Br)c(Br)s1	-8%	x	20µM*	5%
O=C(NC1CCCCC1)C1CN(C(=O)c2cc(F)ccc2F)CC12CCOCC2 (configuration not stated)	x	x	45%	x
CCC(=O)c1ccccc1OCCN1CCN(CC)CC1	7%	u	-19%	-12%
CN1CCN(c2nc3cc(C(F)(F)F)ccc3n3cccc23)CC1	-6%	u	u	-8%
Cc1nn(-c2ccccc2)c2[nH]c(=O)c(CNc3ccc(N4CCOCC4)cc3)cc12	-12%	45µM*	u	3µM*
Clc1cccc(-c2csc(Nc3cccnc3)n2)c1	7%	56µM*	56%	-1%
CN(C)C[C@@H]1CN(S(C)(=O)=O)C[C@H]1NC(=O)c1cnn(C)c1	x	x	34%	x
Cc1ccc(C(=O)CCC(=O)OCC(=O)Nc2c(C)nn(-c3ccccc3)c2C)cc1	-18%	x	-2%	-14%
Cc1ccc(NS(=O)(=O)c2c(C)nc3sccn3c2=O)cc1C	3%	19%	8%[57.4 µM]	0%
N#Cc1cccc(NC(=O)Nc2cccs2)c1	0%	u	u	-13%
O=c1[nH]c(C2CCN(Cc3cccc(-c4cccs4)c3)CC2)nc2ccc(F)cc12	x	x	20%	x
CC(C)C(CC(=O)NCc1ccco1)c1ccco1 (configuration not stated)	-1%	28µM*	9%	-13%
Cc1ccc(S(=O)(=O)N(Cc2cccnc2)Cc2cc3ccccc3[nH]c2=O)cc1	8%	-3%	-9%	0%
N#CC1=C(N)OC(c2ccccc2)=C(C#N)C1c1ccc2c(c1)OCO2 (configuration not stated)	3%	11%	-28%	12µM*
O=C(Nc1cccc(C(F)(F)F)c1)O[C@@H]1CO[C@H]2[C@@H]1OC[C@@H]2NC(=S)NC1CCCCC1	x	x	45µM*	x
Cn1ccc(C(=O)NC(=S)N2CCSCC2)n1	-12%	45µM*	u	-20%
CCOc1ccc(C(=O)NC(=S)Nc2ccccc2N2CCC(C)CC2)cc1[N+](=O)[O-]	8%	25%	35µM*	-5%
SMILES	VDR inh	Sfp PPTase inh	12-LOX inh	PLK1 PBD inh
Cc1nnc(NN)n(N)c1=O	-8%	10µM*	u	-4%
CCc1nnc(NC(=O)C2(c3cccc(F)c3)CCCC2)s1	x	x	-18%	x
Cc1nc(N)sc1-c1csc(Nc2ccccc2)n1	u	-10%	u	27µM*
CN(C)CC1CCC/C(=C\c2ccc(OC(=O)/C=C/c3ccccc3)cc2)C1=O (configuration not stated)	79µM*	x	u	u
COc1ccc(CN2CC3(CCN(S(=O)(=O)c4ccccc4Cl)CC3)C2=O)cc1	x	x	18%	x
O=C(N/N=C/c1cccnc1)c1ccc(Cl)c(Cl)c1	0%	x	0%	1%
COC(=O)c1cccc(C23CC4(C2)[C@H](CN(Cc2ccc(-c5ccccc5)cc2)[C@@H]4c2ccccc2)C3c2ccc(C(F)(F)F)cc2)c1 (some centres not stated)	-8%	14%	u	6%
O=C(COc1ccc(Cl)cc1)OCCCC(=O)c1ccc(F)cc1	x	x	0%	x
COc1ccccc1NS(=O)(=O)c1cc(NC(=O)Nc2cccc(C)c2)ccc1N1CCCCC1	u	-15%	-22%	u
Cn1cccc1Cc1nnc(SCC(=O)Nc2cccc(Cl)c2)n1-c1ccc(F)cc1	-24%	-7%	488%	27µM*
CC1Cc2ccccc2N1C(=O)CCS(=O)(=O)c1ccc2c(c1)NC(=O)CS2 (configuration not stated)	u	13%	6%	19µM*
COc1ccc(-c2noc(CSc3nc(-c4ccccc4)cc(=O)[nH]3)n2)cc1OC	5%	35µM*	0%	-16%
COc1ccc(Cl)cc1Nc1ccc2cc(S(=O)(=O)N3CCCCC3)ccc2n1	6%	x	50µM*	x
CCC1(c2ccccc2)NC(=O)N(CC(=O)Nc2ccc(OC)nc2)C1=O (configuration not stated)	3%	7%	-64%	13µM*
COc1cccc(C(NC(=O)C2CCN(CCCOc3ccccc3)CC2)c2ccccn2)c1 (configuration not stated)	x	x	-2%	-2%
COc1cccc(CNC(=O)CCC2CCCN(C(=O)c3cc4ccccc4o3)C2)c1 (configuration not stated)	12%	-1%	0%	-22%
O=C(/C=C/c1cc([N+](=O)[O-])ccc1OC(F)F)NCc1ccc(F)cc1	-4%	-9%	0%	-9%
C=CCN1C(=O)[C@H]2CCC=C[C@H]2[C@@H]1c1cccc(C)c1	-13%	x	u	-4%
COc1ccc(N/C=C2\CCc3ccccc3C2=O)cc1	9%	56µM*	u	-3%
COc1cc(SC)ccc1C(=O)NCCOc1c(C)cc(C)cc1C	4%	50µM*	u	-7%
C/C(=N\NC(=O)c1nnn(-c2nonc2N)c1C)c1ccc(OCc2ccccc2)cc1	-18%	4%	-14%	-11%
Cc1cc(NC(=O)CN2CCN(C)CC2)no1	u	-23%	0%	12µM*
CCc1ccc2c(c1)c1nc(C)sc1n2CC	u	28µM*	u	-8%
COc1cccc(CNC(=O)C2Cc3ccccc3CN2C(C)=O)c1 (configuration not stated)	u	12%	-5%	30µM*
COc1ccc(CCN(C)c2ccc(C(N)=O)cc2[N+](=O)[O-])cc1OC	-1%	7%	-16%	-7%
CCn1cc(SCC(N)=O)c2ccccc21	7%	u	-2%[57.4 µM]	-2%
N#Cc1ccccc1NC(=O)C(=O)NCC(c1cccnc1)N1CCc2ccccc2C1 (configuration not stated)	7%	x	-4%	x
COc1ccc(C(=O)N2CCC3(CC2)CC(OCC2CC2)CCO3)cc1OC (configuration not stated)	x	x	53%	x
CCOc1cc(/C=N/NC(=O)Cn2nc([N+](=O)[O-])cc2C)ccc1OCc1ccc(F)cc1	16%	45µM*	-9%	-21%
